Unmarked numbers belong to inactive results.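 How the source made its calls: active = growth AUC significantly below the DMSO wells by Dunnett test; inactive = the rest.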
Tests used:
Experiment in all cases: relative growth (AUC of 72 h growth curve relative to DMSO control, dAUC) (ratio); higher = more growth (less inhibition), active = hit call of the paper
Conditions in all cases: 20 µM
[1] = system: Aeromonas 1 (Aeromonas sp. AE235)
Method in brief: (§1)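 Cultures grown to carrying capacity in Luria–Bertani medium, drawn from Icelandic stream sediment and Silwood Park soil isolates and whole sediment communities, were diluted 1:100 into 96-well plates with each chemical at 20 µM (1% DMSO) and read at A600 hourly for 72 h. The spline-integrated area under the growth curve, divided by the mean of the DMSO controls, is reported as relative growth (dAUC). Values are means of three biological replicates.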

[2] = system: Aeromonas 2 (Aeromonas sobria)
Method in brief: as §1

[3] = system: Aeromonas 3 (Aeromonas popoffii)
Method in brief: as §1

[4] = system: Argrobacterium 1 (Agrobacterium sp.)
Method in brief: as §1

[5] = system: Arthrobacter 1 (Arthrobacter humicola)
Method in brief: as §1

[6] = system: Arthrobacter 2 (Arthrobacter humicola)
Method in brief: as §1

[7] = system: Arthrobacter 3 (Arthrobacter sp.)
Method in brief: as §1

Community 4 = system: Community 4
Method in brief: as §1

Community 6 = system: Community 6
Method in brief: as §1

Community 7 = system: Community 7
Method in brief: as §1

Community 8 = system: Community 8
Method in brief: as §1

Community 9 = system: Community 9
Method in brief: as §1

[8] = system: Flavobacterium 1 (Flavobacterium glaciei)
Method in brief: as §1

[9] = system: Flavobacterium 2 (Flavobacterium succinicans)
Method in brief: as §1

[10] = system: Hymenobacter 1 (Hymenobacter glaciei)
Method in brief: as §1

[11] = system: Microbacterium 1 (Microbacterium arborescens)
Method in brief: as §1

[12] = system: Neobacillus 1 (Neobacillus soli)
Method in brief: as §1

[13] = system: Oryzobacter 1 (Oryzobacter terrae)
Method in brief: as §1

[14] = system: Paenibacillus 1 (Paenibacillus castaneae)
Method in brief: as §1

SMILES	relative growth [1]	relative growth [2]	relative growth [3]	relative growth [4]	relative growth [5]	relative growth [6]	relative growth [7]	relative growth (Community 4)	relative growth (Community 6)	relative growth (Community 7)	relative growth (Community 8)	relative growth (Community 9)	relative growth [8]	relative growth [9]	relative growth [10]	relative growth [11]	relative growth [12]	relative growth [13]	relative growth [14]
C[N+]1(C)CCCCC1	1.03	1.01	1.02	0.994	1.08	0.96	1.04	1.09	1.07	0.992	0.99	1.06	1.03	1.03	1.08	0.951	1	1.06	1
CNC(=O)c1cc(C#N)cc(C)c1NC(=O)c1cc(Br)nn1-c1ncccc1Cl	0.986	0.95	1.01	1.03	1	0.967	0.99	0.903	0.946	1.05	0.986	1.02	1.02	0.975	0.978	0.993	0.957	1.06	0.915
CNC(=O)Oc1cccc2ccccc12	0.941	0.918	0.921	1.09	0.924	1.07	1.14	0.976	1.01	0.845	1.06	0.967	1.09	1.01	1.03	1.02	1.04	0.972	1
C#CCN1C(=O)COc2cc(F)c(N3C(=O)C4=C(CCCC4)C3=O)cc21	0.987	0.969	0.982	0.996	1.03	0.974	0.979	0.951	0.959	1.07	1.01	0.923	0.957	0.977	1.06	1.04	1.01	1.04	0.935
COP(=S)(OC)Oc1nc(Cl)c(Cl)cc1Cl	1.04	1.02	1.01	1.05	0.769	0.312 (active)	0.646 (active)	0.867	0.987	1.04	1.06	1.03	0.348 (active)	0.97	0.99	1.04	1.01	1.05	0.874
CC1(C)C(C=C(Cl)Cl)C1C(=O)OCc1cccc(Oc2ccccc2)c1 (centres undefined)	1.03	0.961	0.99	1.04	1.12	0.851	0.987	0.922	0.94	1.08	0.975	0.932	0.977	0.958	0.989	0.987	1.05	1.14	0.894
O=C1C=C(N(Cc2ccc(Cl)nc2)CC(F)F)CO1	0.953	0.967	0.978	0.974	1.05	1.08	1.01	1.01	0.923	0.945	0.997	0.992	1.09	0.993	1.1	1.04	1.02	1.11	0.899
CNC(=O)CSP(=S)(OC)OC	0.944	0.984	0.967	1.02	1.04	0.992	0.978	0.765	0.957	1.12	0.999	0.921	1.06	0.966	0.971	1	0.948	1.07	0.975
Oc1ccccc1-c1ccccc1	1.01	0.967	1.01	0.914	0.929	0.866	0.964	0.851	0.973	1.12	0.988	0.974	0.75	0.946	0.951	1.04	0.9	1.12	0.888
CC(C1CC1)C(O)(Cn1cncn1)c1ccc(Cl)cc1 (centres undefined)	0.97	0.942	0.964	1.09	0.89	0.961	0.944	1.01	1.02	1.02	1.04	0.989	0.999	0.955	1.03	0.987	0.985	0.982	0.959
CN(C)C(CSS(=O)(=O)O)CSS(=O)(=O)O	0.987	0.976	0.992	0.997	1.02	1.04	1.04	1.04	0.914	1	1.02	0.942	1.09	1	1.07	1.06	1	1.13	0.935

From the supplement of paper PMC12067926
